This is an account of results in the supplement of paper PMC9588786.

The structures appear in SMILES notation. ± gives the standard deviation of the averaged measurements.
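Also: viability read as CCK-8 absorbance at 450 nm in cells co-exposed to the GPX4 inhibitor RSL3, relative to a 0.01% DMSO vehicle control.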

This assay deals with HT-1080. The experiment in a line: relative cell viability with RSL3 co-treatment (fraction of control); higher = stronger protection from RSL3-induced ferroptosis (higher viability). The conditions noted are these: 10 µM.
With `COc1cc2ncnc(Nc3cccc(Cl)c3)c2cc1OC` [AG-1478 (Tyrphostin AG-1478)], the relative cell viability is 0.68 ± 0.2.
With `Nc1ccc(C(=O)Nc2cccc(-c3nc(N4CCOCC4)c4oc5ncccc5c4n3)c2)cn1` the figure was 0.303 ± 0.067.
As for `CCc1cnn2c(NCc3ccc[n+]([O-])c3)cc(N3CCCC[C@H]3CCO)nc12`, the relative cell viability worked out at 0.61 ± 0.1.
Turning to `CO[C@H]1C[C@@H]2CC[C@@H](C)[C@@](O)(O2)C(=O)C(=O)N2CCCC[C@H]2C(=O)O[C@H]([C@H](C)C[C@@H]2CC[C@H](n3cnnn3)[C@H](OC)C2)CC(=O)[C@H](C)/C=C(\C)[C@@H](O)[C@@H](OC)C(=O)[C@H](C)C[C@H](C)/C=C/C=C/C=C/1C` [Zotarolimus(ABT-578)], the relative cell viability stood at 0.607 ± 0.16.
For `Cc1cc2c(F)c(Oc3ncnn4cc(OC[C@@H](C)OC(=O)[C@H](C)N)c(C)c34)ccc2[nH]1`, the relative cell viability came to 0.653 ± 0.095.
With `CCS(=O)(=O)c1cccc(-c2cc(C(=O)NC3CCN(C)CC3)c(C)c3[nH]c4ncc(C)cc4c23)c1` the figure was 0.397 ± 0.046.
With `O=C(Nc1ccc(OC(F)(F)F)cc1)c1sccc1NCc1ccnc2ccccc12` the figure was 0.57 ± 0.095; with `COc1cc2ncnc(Nc3ccc(O)c(Br)c3)c2cc1OC`, 0.8167 ± 0.0058; with `CN1CCN(c2ccc(-c3ccncc3-c3cc(F)c(O)c(F)c3)cc2)CC1`, 0.48 ± 0.25.
With `O=C(Nc1cccc(Nc2ncc(Br)c(NCCc3cnc[nH]3)n2)c1)N1CCCC1` the figure was 0.743 ± 0.04; with `FC(F)c1nc2ccccc2n1-c1nc(N2CCOCC2)nc(N2CCOCC2)n1`, 0.723 ± 0.14.
For the molecule `O=C1c2ccc(Nc3ccc(F)cc3F)cc2CCc2ccc(OC[C@H](O)CO)cc21` [Skepinone-L], the relative cell viability worked out at 0.513 ± 0.12.
